# According to PubChem BioAssay AID651820 (National Center for Advancing Translational Sciences (NCATS), 2012):
# In all, about 340,000 compounds went through this assay and about 12,000 (3.5%) were called active. About 18% were inconclusive and are not listed. The sample holds actives, similar compounds and a random draw of the others, so the mix is not that of the screen. A number with no mark means an inactive call. Calls come from the whole dose curve; as a rule, active = well fitted inhibition curve with a large enough effect; inconclusive = small, poorly fitted or top-dose-only effect, or another doubt; inactive = no such curve, though single readings can be large or run the other way.
# Assay: qHTS Assay for Inhibitors of Hepatitis C Virus (HCV)
# Details: Huh7.5.1 HCVcc-Cre infection, luciferase reporter, 44 h; series mostly up to 41.8 µM; activity change, negative = inhibition: at the top concentration
# Text: Hepatitis C virus (HCV) infects about 200 million people in the world. Many infected people progress to chronic liver disease including cirrhosis with a risk of developing liver cancer. To date, there is no effective vaccine for hepatitis C. Current therapy based on interferon is only effective in about half of the patients and is associated with significant adverse effects. The fraction of people with HCV who can complete a successful treatment is estimated to be no more than 10 percent. Recent development of direct-acting antivirals against HCV, such as protease and polymerase inhibitors, is promising but still requires combination with peginterferon and ribavirin for maximal efficacy. In addition, these agents are associated with high rate of resistance and many have significant side effects. Due to the lack of a culture system for infectious HCV, the search for new HCV drugs has been greatly hampered. […] High-throughput screening (HTS) with an infectious HCV system would cover the complete spectrum of potentially druggable targets in all stages of HCV lifecycle, and would have more biological relevance than other cell-based assays. Moreover, targeting several key processes in the viral life cycle may not only increase antiviral efficacy; more importantly, it may also reduce the capacity of the virus to develop resistance to the compound. The goal of this project is to identify novel HCV inhibitors as new therapies for hepatitis C, using a highly sensitive and specific assay platform which is based on a HCV infectious cell culture system established in the laboratory and adapted for high-throughput HCV drug screen. NIH Chemical Genomics Center [NCGC] NIH Molecular Libraries Probe Centers Network [MLPCN] MLPCN Grant: MH095511 Assay Submitter (PI): Jake Liang, NIDDK
# The assay will start with plating 1,000 cells/well in 3 µL volume and culture for 4 h. Then 23 nL of compounds from the library collection will be added to each well, followed by adding 2.5 µL of HCVcc-Cre virus (~ 0.5 moi) and further cultured for 44 h before the luciferase assay. A volume of 4.5 µL luciferase substrates will be added to each well and the plates will be incubated at room temperature for 15 min. and then read for 15 sec. for the luciferase activity
# % is set by controls: 0 for no effect and ±100 for the full control effect.
Compound,"activity change, negative = inhibition",Potency
O=[N+]([O-])c1ccc(N2CCN(S(=O)(=O)c3ccc4ccccc4c3)CC2)cc1NCc1ccco1,-2.92%,
COCC(=O)N(C)[C@H]1C[C@H]2c3cc(Oc4ccccc4C)ccc3CCN2C(=O)[C@H]1[C@H](C)O,1.89%,
CC(=O)N(C)c1ccc(NC(=O)Nc2cccc3ccccc23)cc1,,12.6 µM (active)
CCCCNC(=O)C(C)N(CCN(C)C)C(=O)CCCN1C(=O)NC(c2ccc(Cl)cc2)C(C(=O)OCc2ccccc2)=C1C (configuration not stated),,11.2 µM (active)
CCOC(=O)CCCN1CC(O)=C(c2nc3ccccc3s2)C1=N,-7.47%,
Cc1ccc(NC(=O)C2CCCN2C(=O)OCc2ccccc2)cc1C (configuration not stated),-3.3%,
CCCCN(CC)C(=O)c1ccc2c(c1)OCO2,7.22%,
COC(=O)c1ccc(CSc2ccc(S(=O)(=O)N3CCCCC3)cn2)cc1,-14.1%,
COC(=O)c1ccc(/C=C/c2c(-c3ccc(OC)cc3)sc3ccccc23)cc1,20.7%,
CCS(=O)(=O)c1cc([N+](=O)[O-])c(Sc2ccccc2N)s1,,7.08 µM (active)
CCOC(=O)c1ccc(NC(=O)C2CC(=O)N(c3ccc4c(c3)OCCO4)C2)cc1 (configuration not stated),7.75%,
O=C(c1ccc2c(c1)C(=O)N(c1ccc(Cl)cc1)C2=O)N1CCN(c2ccccn2)CC1,-1.51%,
COc1ccccc1OCCNc1cc(N2CCOCC2)ccc1[N+](=O)[O-],,14.1 µM (active)
CC(=O)c1c(C)[nH]c(C(=O)COC(=O)CCOc2ccc(C)cc2)c1C,21.2%,
CN(C)C(CNC(=O)Cc1ccc([N+](=O)[O-])cc1)c1ccccc1 (configuration not stated),-24.7%,
COc1ccc(-c2nn(-c3ccccc3)cc2/C=N/Nc2ccccn2)cc1OC,,10 µM (active)
O=C(NCCS(=O)(=O)NCc1ccc(Cl)cc1)c1ccccc1,6.73% [at 8.37 µM],
COc1cc(OC)c(NC(=O)c2ccc(Br)o2)cc1Cl,,11.2 µM (active)
Cc1ccc(NC(=O)CN(C)CC(=O)Nc2cccc(F)c2)cc1[N+](=O)[O-],,5.62 µM (active)
CCOC(=O)c1c(NC(=S)Nc2ccccc2C)sc2c1CCC2,-26.7%,
Cc1ccc(NC(=O)CCC(=O)N2CCC(c3ccccc3)=N2)cc1S(=O)(=O)N1CCCCC1,13.3%,

Compound,"activity change, negative = inhibition",Potency
CC1CCCC(C)N1C(=O)COC(=O)COc1ccccc1C#N (configuration not stated),0.641%,
O=C(Cn1nnc(-c2ccccc2)n1)NC(=O)NC1CCCC1,31.6%,
CCCOC(=O)Nc1sc2c(c1C(=O)OCC)CCC2,,10 µM (active)
Cc1noc(C)c1S(=O)(=O)N(C)C[C@H]1Oc2ccc(NC(=O)C3CC3)cc2C(=O)N([C@H](C)CO)C[C@@H]1C,11.4%,
Cc1ccc(C(=O)CN2C(=O)NC3(CCOc4ccccc43)C2=O)s1 (configuration not stated),7.99%,
COc1cc(C2C(C(=O)c3cccs3)=C(O)C(=O)N2CCN2CCOCC2)ccc1OCCC(C)C (configuration not stated),3.65%,
O=C(NCCS(=O)(=O)N1CCN(c2ccccc2)CC1)c1ccco1,5.8% [at 8.37 µM],
OC(COc1ccccc1)CN1CCN(c2cccc(Cl)c2)CC1 (configuration not stated),13.3%,
O=C(Cc1ccc(NC(=O)C2CCCN(C(=O)C3CCCCC3)C2)cc1)Nc1cccc(C(=O)N2CCCCC2)c1 (configuration not stated),-22.8% [at 8.37 µM],
O=C(COC(=O)/C=C/c1cccc(Cl)c1)NCc1cccs1,17.5%,
CCCCNC1(C#N)CCN(Cc2ccccc2)CC1,12.6%,
COc1ccccc1N(CC(=O)N/N=C(\C)c1ccccc1O)S(=O)(=O)c1ccc(C)cc1,,10 µM (active)
CCCCn1c(N)c(N(CC(C)C)C(=O)CN(C)S(=O)(=O)c2ccc(F)cc2)c(=O)[nH]c1=O,2.2%,
COc1ccc(Cl)cc1NC(=O)CN1CCN(C(=O)N2CCOCC2)CC1,-13.9%,
CCOc1ccc2nc(N(CCCN(C)C)C(=O)c3ccc(C(=O)c4ccccc4)cc3)sc2c1,-29.8%,
COc1ccc(-c2nnc(-c3ccc4ccccc4c3)o2)cc1,7.69%,
O=C1NCCn2nc3ccccc3c21,-0.139%,
CCC1Nc2ncnc(N3CCN(c4ccccc4)CC3)c2N(Cc2ccc(Cl)cc2)C1=O (configuration not stated),-52.3%,
Cc1ccc(OCC(=O)Nc2ccccc2C(=O)NC2CC2)cc1,-22%,
CN(C)CCn1c2c(c(SCC(=O)Nc3ccccc3C(F)(F)F)nc1=O)CCCC2,8.07%,
CSc1ncc(Cl)c(C(=O)Nc2cc(C)ccc2C)n1,12%,

Compound,"activity change, negative = inhibition",Potency
O=C1NC(=O)C(CCc2ccccc2)(c2ccccc2)N1 (configuration not stated),-0.263%,
Cc1c(NC(=O)CN(C)CC(=O)Nc2ccc(F)c(F)c2F)c(=O)n(-c2ccccc2)n1C,2.52%,
CC1(C)CC(=O)C=C(c2ccc(Cl)c(C(F)(F)F)c2)C1,9.91%,
COc1cccc(OC)c1C(=O)NC(=S)N1C[C@H]2C[C@H](C1)c1cccc(=O)n1C2,24.9%,
CCN(C(=O)COC(=O)CCC(=O)c1cccs1)C1CCCCC1,6.03%,
Cc1nn(-c2ccc([N+](=O)[O-])cc2)c(N)c1-c1ccccc1,-16.2%,
Cc1nn(-c2ccc(F)cc2)c(Cl)c1/C=C(/CCC(=O)O)c1nc2ccccc2s1,22.1%,
CCOc1cccc(C(=O)Nc2nnc(-c3cccs3)s2)c1,21.8%,
COc1cc(/C=C/C(=O)Nc2ccc(OC)c(S(=O)(=O)N3CCOCC3)c2)ccc1OCC#N,,7.08 µM (active)
COc1nc(NC2CCCCC2)nc(N2CCCCCC2)n1,-16.6%,
Cc1ccc(Nc2nc(N)nc(CN3CCN(Cc4ccccc4)CC3)n2)cc1Cl,-23.6%,
COc1cc(/C=N\Nc2nc(-c3cccs3)c(NC(C)=O)s2)ccc1O,7.87%,
CCN(CC)S(=O)(=O)c1cc(C(=O)Nc2cc(S(=O)(=O)N3CCOCC3)ccc2N2CCCC2)ccc1F,-4.92%,
CCOc1cc(N2CCOCC2)c(OCC)cc1NC(=O)c1ccc(C)s1,,25.1 µM (active)
CCCCOC(=O)Cn1c(=O)n(CC(=O)OCCCC)c2cc(C)ccc21,12.5%,
CCN(CC)CCNC(=O)c1sc2ncn(CC(=O)Nc3ccc(C)c(Cl)c3)c(=O)c2c1C,,8.91 µM (active)
CCN(CC)S(=O)(=O)c1ccc(N2CCOCC2)c(NC(=O)c2ccc(=O)n(C)n2)c1,2.92%,
CSc1nccc(NC(=O)c2ccc(C(C)(C)C)cc2)n1,,1.78 µM (active)
Cc1[nH]c2ccccc2c1C(=O)C(C)Sc1nnc(C2CC2)o1 (configuration not stated),8.19%,
Cc1occc1-c1nnc(SCC(=O)NC2CCCCC2)o1,-19.8%,
